Screening data as filed in PubChem.
HP1b binding inh: HP1-beta chromodomain-methylated histone interaction inhibition. P83916. AID 540317. AlphaScreen HP1-beta / biotin-H3K9me3 peptide binding. actives 0.56% (n = 390,000). Potency, µM (highest dose often 114 µM), inactives show at the highest dose activity change, negative = inhibition, usual class: inhibitors; further: potency means the concentration at half of the fitted maximal effect; nearly all actives have a fitted effect of over 70% in size
Target sequence (P83916 whole entry, looked up): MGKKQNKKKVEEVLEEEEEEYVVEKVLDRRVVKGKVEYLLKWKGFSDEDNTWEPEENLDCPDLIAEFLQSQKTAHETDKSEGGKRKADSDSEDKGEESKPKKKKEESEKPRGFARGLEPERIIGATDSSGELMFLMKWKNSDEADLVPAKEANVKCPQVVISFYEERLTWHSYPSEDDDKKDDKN
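HP1-beta protein (50 nM final) preincubated 30 min at room temperature with biotinylated H3(1-18)K9me3 peptide (50 nM) in PBS pH 7.4, 0.01% Tween-20, then compound added for 30 min. AlphaScreen streptavidin donor/nickel chelate acceptor beads (10 ug/mL final), 30 min dark, luminescence read.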
BAZ2B inh: blocks human BAZ2B. Q9UIF8. AlphaScreen BAZ2B-H3K14Ac peptide displacement. Potency, µM (top dose mostly 114 µM), for the others: at the top dose activity change, negative = inhibition, usual class: inhibitors. actives 4.4% (n = 360,000). AID 504333; further: potency means the concentration at half of the fitted maximal effect; on the % scale 0 is the no-effect control and ±100 the full control effect; nearly all actives have a fitted effect of over 60% in size
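Multi-concentration screen (max 110 uM) measuring displacement of acetylated histone H3 peptide from BAZ2B by AlphaScreen, using 50 nM protein, 50 nM peptide and 10 ug/mL streptavidin donor plus Ni-chelate acceptor beads.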
JMJD2A Tudor: JMJD2A Tudor domain (human) inhibition | actives 4.4% (n = 390,000) | AlphaScreen JMJD2A-Tudor / H3K4me3 peptide binding | O75164 | Potency, µM (highest dose often 114 µM), for inactives: top-dose activity change, negative = inhibition, most hits filed as inhibitors; further: potency means the concentration at half of the fitted maximal effect; on the % scale 0 is the no-effect control and ±100 the full control effect; nearly all actives have a fitted effect of over 50% in size
Six1-Eya2 blk: inhibitors of human Six1/Eya2 interaction. activity change, % (concentration not given with the values). AlphaScreen GST-Six1/His-Eya2 binding, biochemical; stronger effect = lower value. Q15475+O00167. actives 0.56% (n = 360,000); in the data active means activity change below about -65%; inconclusive means mostly about -30% to -63%; further: on the % scale 0 is the no-effect control and ±100 the full control effect
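GST-Six1 + His-Eya2 (5X stock: 250/500 nM); Tris pH 8.0, 300 mM NaCl, 0.05% BSA, 0.02% Tween 20; GSH donor/Ni acceptor beads; 1 h 37 °C dark; AlphaScreen readout.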
CtBP-E1A inh: CtBP/E1A binding inhibition | AlphaScreen GST-E1A/His-CtBP binding, 1536-well; stronger effect = lower value | activity change, % (test concentration not listed) | actives 0.49% (n = 340,000) | AID 651724; in the data active means activity change below about -65%; inconclusive means mostly about -30% to -63%; further: on the % scale 0 is the no-effect control and ±100 the full control effect
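In 5 uL wells, 23 nL compound meets equimolar GST-E1A and His-CtBP (5X stock 125 nM each) for 2 h, 37 °C. Beads (5X, 50 ug/mL) then 1 h, 37 °C, dark.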
TDP1 block: inhibitors of human tyrosyl-DNA phosphodiesterase TDP1 | Q9NUW8 | recombinant TDP1, AlphaScreen DNA substrate cleavage | Potency, µM (highest dose often 130 µM), for the others: at the top dose activity change, negative = inhibition, usual class: inhibitors | actives 0.28% (n = 350,000) | AID 485290; further: potency means the concentration at half of the fitted maximal effect; on the % scale 0 is the no-effect control and ±100 the full control effect; nearly all actives have a fitted effect of over 40% in size
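AlphaScreen read-out: signal falls as enzyme removes the 3' tyrosine-FITC from a 5'-biotinylated DNA oligo (15 nM, 5 min, RT). Enzyme was E. coli-made recombinant Tdp1 at 1 nM, exposed to compound for 15 min beforehand; beads 10 ug/ml, 10 min.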
The depositor's hits bear a star; ! = repeats disagree; [ ] = remark or other dose. Only some compounds are listed: those with a hit (about 5.3% of all), similar ones and a draw of the others. Unless noted, the call rests on the fitted dose curve; in most records, active means well fitted inhibition curve with a large enough effect; inconclusive means small, poorly fitted or top-dose-only effect; inactive means no such curve, though single readings can be large or run the other way.

CCOc1ccc2nc(SCC(=O)NCC3CCCO3)sc2c1 (stereo unspecified) was read as HP1b binding inh -22.4%, JMJD2A Tudor -15.2%, Six1-Eya2 blk 8.8, CtBP-E1A inh -0.4 and TDP1 block -0.2%.
Screening COc1ccc(C(=O)[C@H]2[C@H]3C(=O)N(c4ccc(C)cc4)C(=O)[C@H]3C3C=CC=NN32)cc1 (stereo partly specified) returned HP1b binding inh 31.9%, BAZ2B inh 39.8µM*, JMJD2A Tudor 5.7%, Six1-Eya2 blk 8.4, CtBP-E1A inh 9.6 and TDP1 block 6.8%.
Screening CCN(CC)CCCOc1ccc(C)cc1Br returned HP1b binding inh inconclusive, BAZ2B inh 79.4µM*, JMJD2A Tudor 14.1µM*, Six1-Eya2 blk -0.1 and CtBP-E1A inh 2.3.
For Clc1ccccc1CN1CCN(c2ncccn2)CC1 the results were HP1b binding inh inconclusive, BAZ2B inh inconclusive, JMJD2A Tudor 1µM*, Six1-Eya2 blk -3.7 and CtBP-E1A inh -4.0.
For N#CC(C#N)=NNc1ccc(S(=O)(=O)N2CCCCC2)cc1 the results were HP1b binding inh -35.3%, BAZ2B inh inconclusive, JMJD2A Tudor 39.8µM*, Six1-Eya2 blk -18.2, CtBP-E1A inh 9.5 and TDP1 block 8.2%.
For N=C1/C(=C\c2ccc(SCc3ccccc3)o2)C(=O)N=C2SC(CC(=O)N3CCOCC3)=NN12 the results were HP1b binding inh 5.8%, BAZ2B inh 44.7µM*, JMJD2A Tudor inconclusive, Six1-Eya2 blk -5.8 and TDP1 block 3.8%.
For N#Cc1c(N2CCN(C(=O)c3ccccc3Cl)CC2)nc(-c2ccccc2)c2c1CCCC2 the results were HP1b binding inh 54.6%, BAZ2B inh 12.0%, JMJD2A Tudor 1.4%, Six1-Eya2 blk 24.9, CtBP-E1A inh 0.0 and TDP1 block -3.8%.
For CC(=O)Nc1c(Br)cc2c(c1Br)C(=O)c1ccccc1-2 the results were HP1b binding inh 27.7%, JMJD2A Tudor -9.7%, Six1-Eya2 blk -4.1 and CtBP-E1A inh -2.2.
Screening O=[N+]([O-])c1ccc(CN2CCN(c3ccccc3Cl)CC2)o1 returned HP1b binding inh inconclusive, BAZ2B inh 50.1µM*, JMJD2A Tudor 22.4µM*, Six1-Eya2 blk 0.1 and CtBP-E1A inh 4.7.
`COc1ccc(N=Cc2ccc(N(CCC#N)CCC#N)cc2)cc1` gave HP1b binding inh 18.7%, JMJD2A Tudor -34.7%, Six1-Eya2 blk 2.6 and CtBP-E1A inh 1.7.
COc1cc(N=c2ssnc2Cl)cc(OC)c1OC was read as HP1b binding inh 28.0%, BAZ2B inh 28.2µM*, JMJD2A Tudor inconclusive, Six1-Eya2 blk 4.4, CtBP-E1A inh -0.8 and TDP1 block 5.9%.
c1ccc(-c2ccncc2)nc1 was read as HP1b binding inh 45.5%, BAZ2B inh -4.3%, JMJD2A Tudor -11.4%, Six1-Eya2 blk 0.4, CtBP-E1A inh 6.7 and TDP1 block -0.4%.
COc1cc(-c2nnc(-c3cc(OC)c(OC)c(OC)c3)o2)cc(OC)c1OC was read as HP1b binding inh 40.9%, BAZ2B inh -3.5%, JMJD2A Tudor -6.1%, Six1-Eya2 blk -4.9, CtBP-E1A inh -1.5 and TDP1 block 7.3%.
For Cc1c(C)n(CC(O)CN2CCCCC2)c2ccccc12 (stereo unspecified) the results were HP1b binding inh inconclusive, BAZ2B inh 44.7µM*, JMJD2A Tudor 1.58µM*, Six1-Eya2 blk -15.0, CtBP-E1A inh -15.2 and TDP1 block -4.1%.
For CC1=C(C(=O)Nc2ccc(CC(=O)NCc3ccccc3C)cc2)SCCO1 the results were HP1b binding inh 47.4%, BAZ2B inh inconclusive, JMJD2A Tudor -16.2%, Six1-Eya2 blk -0.6, CtBP-E1A inh -1.8 and TDP1 block 4.6%.
`O=c1ccccn1CCOc1ccccc1Cl` gave HP1b binding inh 11.7%, BAZ2B inh 8.0%, JMJD2A Tudor -11.9%, Six1-Eya2 blk 8.5, CtBP-E1A inh 8.6 and TDP1 block 3.5%.
For Cc1cc(OCC(=O)Nc2ccc(S(=O)(=O)N3CCN(C)CC3)cc2)ccc1Cl the results were HP1b binding inh 50.7%, BAZ2B inh 4.4%, JMJD2A Tudor -3.5%, Six1-Eya2 blk -10.0, CtBP-E1A inh -1.2 and TDP1 block 4.9%.
Screening CC(C)c1ccc(OCc2ccc(C(=O)N(C)C)o2)cc1 returned HP1b binding inh 45.1%, BAZ2B inh inconclusive, JMJD2A Tudor -17.4%, Six1-Eya2 blk 1.0 and CtBP-E1A inh -3.4.
Screening COC(=O)c1c(NC(=O)c2nc(SCc3cccc(C)c3)ncc2Cl)sc2c1CCCC2 returned HP1b binding inh 45.3%, BAZ2B inh -0.2%, JMJD2A Tudor -5.0% and TDP1 block 0.0%.
Screening CC(C)c1ccc(Nc2nc(Cl)nc(Cl)n2)cc1 returned HP1b binding inh 3.0%, BAZ2B inh inconclusive, JMJD2A Tudor 89.1µM* and Six1-Eya2 blk -4.2.
Screening CN(C)c1ccc(CNn2cnnc2SCc2ccc(F)cc2)cc1 returned HP1b binding inh -5.5%, BAZ2B inh 44.7µM*, JMJD2A Tudor inconclusive, Six1-Eya2 blk -3.7, CtBP-E1A inh -3.7 and TDP1 block 1.0%.
For COc1ccc(OCc2ccc(-c3nc(C#N)c(N4CCC(C)CC4)o3)o2)cc1 the results were HP1b binding inh inconclusive, BAZ2B inh 3.55µM*, JMJD2A Tudor inconclusive and TDP1 block 7.8%.
CN(C)c1ccc(N/C=C/C(=O)c2ccccc2)cc1 was read as HP1b binding inh -20.3%, BAZ2B inh inconclusive, JMJD2A Tudor inconclusive, Six1-Eya2 blk -29.9, CtBP-E1A inh inconclusive and TDP1 block 11.3%.
For CC(=O)Nc1cccc(-c2csc(NCc3ccccc3)n2)c1 the results were HP1b binding inh inconclusive, BAZ2B inh 20µM*, JMJD2A Tudor 12.6µM*, Six1-Eya2 blk -4.6, CtBP-E1A inh -6.7 and TDP1 block 2.7%.
`COc1ccc(NCc2nn(CC(=O)c3ccc(Br)cc3)c3[n+]2CCCCC3)cc1` gave HP1b binding inh -16.7%, BAZ2B inh 35.5µM*, JMJD2A Tudor 44.7µM*, Six1-Eya2 blk -26.6, CtBP-E1A inh -12.5 and TDP1 block 10.0%.
`COC(=O)Nc1sc2c(c1C(=O)NCc1ccco1)CCC2` gave HP1b binding inh -3.3%, BAZ2B inh inconclusive, JMJD2A Tudor 56.2µM*, Six1-Eya2 blk -3.1, CtBP-E1A inh -2.9 and TDP1 block 0.0%.
`CN(C)c1ccc(C(CNC(=O)c2c(F)cccc2Cl)N2CCOCC2)cc1` (stereo unspecified) gave HP1b binding inh 4.2%, BAZ2B inh -19.4%, JMJD2A Tudor -17.5% and TDP1 block -1.2%.
For FC(F)(F)c1ccc(CN2CCN(Cc3ccco3)CC2)cc1 the results were HP1b binding inh 19.2%, BAZ2B inh -1.3%, JMJD2A Tudor -7.1%, Six1-Eya2 blk 1.1 and TDP1 block 5.1%.
